Source: PubChem BioAssay AID1159580 (chemical genetic matrix, 2015)
Where “and” joins values, the source holds several entries; their conditions need not be identical. Identical values can stand only once. Among all 5,500 compounds or so, about 2,000 (36%) were called active. Inconclusive results (about 18%) are left out. Cut-off read from the data, not from the text of the source: active = normalized growth mostly below about 0.91 (no sharp cut-off); inconclusive = no clear call, values can overlap the other calls; inactive = mostly above about 0.92. This is one part of the list.

Assay: chemical genetic growth profiling, strain panel (AID 1159580);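 note: tested at 20 µM; growth read once vehicle control cultures reached saturation at 30 °C; 1 = growth at the plate median or of vehicle wells; lower values mean less growth of the strain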
Conditions: S. cerevisiae deletion strains, growth OD

Measured: normalized growth

CC(=O)OCC1=C(C(=O)O)N2C(=O)[C@@H](NC(=O)CCCC(N)C(=O)O)C2SC1 (some centres not stated)
inactive: locus YAL013W, strain DEP1, stronger effect = lower value 1.02 | locus YAL021C, strain ccr4, stronger effect = lower value 1.01 | locus YAL026C, strain drs2, stronger effect = lower value 1.01 | locus YAL030W, strain snc1, stronger effect = lower value 0.998 | locus YBL061C, strain skt5, stronger effect = lower value 0.997 | locus YBR009C, strain hhf1, stronger effect = lower value 1.02 | locus YBR021W, strain FUR4, stronger effect = lower value 0.998 | locus YBR023C, strain chs3, stronger effect = lower value 0.987 | locus YBR171W, strain sec66, stronger effect = lower value 1 | locus YBR229C, strain ROT2, stronger effect = lower value 1 | locus YBR231C, strain swc5, stronger effect = lower value 0.992 | locus YBR279W, strain paf1, stronger effect = lower value 0.989 | locus YCL011C, strain gbp2, stronger effect = lower value 1 | locus YCL016C, strain dcc1, stronger effect = lower value 0.988 | locus YCL029C, strain bik1, stronger effect = lower value 1.02 | locus YCL061C, strain MRC1, stronger effect = lower value 0.997 | locus YCL069W, strain vba3, stronger effect = lower value 0.997 | locus YCR088W, strain abp1, stronger effect = lower value 0.998 | locus YDL005C, strain med2, stronger effect = lower value 0.992 | locus YDL035C, strain GPR1, stronger effect = lower value 1.03 | locus YDL040C, strain nat1, stronger effect = lower value 0.99 | locus YDL074C, strain BRE1, stronger effect = lower value 1 | locus YDL101C, strain DUN1, stronger effect = lower value 1.01 | locus YDL134C, strain PPH21, stronger effect = lower value 1.01 | locus YDL185W, strain tfp1, stronger effect = lower value 1 | locus YDL192W, strain arf1, stronger effect = lower value 1.01 | locus YDR001C, strain nth1, stronger effect = lower value 0.99 | locus YDR069C, strain doa4, stronger effect = lower value 1.01 | locus YDR101C, strain arx1, stronger effect = lower value 1 | locus YDR137W, strain rgp1, stronger effect = lower value 0.985 | locus YDR150W, strain NUM1, stronger effect = lower value 1.02 | locus YDR159W, strain sac3, stronger effect = lower value 1.01 | locus YDR162C, strain NBP2, stronger effect = lower value 1.02 | locus YDR195W, strain ref2 0.963 | locus YDR297W, strain sur2, stronger effect = lower value 0.999 | locus YDR318W, strain mcm21, stronger effect = lower value 1.05 | locus YDR334W, strain swr1, stronger effect = lower value 0.996 | locus YDR335W, strain msn5, stronger effect = lower value 0.992 | locus YDR388W, stronger effect = lower value 0.986 | locus YDR392W, strain spt3, stronger effect = lower value 0.942 | locus YDR502C, strain sam2, stronger effect = lower value 1.04 | locus YEL003W, strain gim4, stronger effect = lower value 0.994 | locus YEL037C, strain rad23, stronger effect = lower value 0.99 | locus YEL061C, strain CIN8 (second series), stronger effect = lower value 0.991 | locus YEL061C, strain CIN8, stronger effect = lower value 1.01 | locus YER015W, strain faa2, stronger effect = lower value 0.993 | locus YER016W, strain bim1, stronger effect = lower value 0.999 | locus YER110C, stronger effect = lower value 0.994 | locus YER111C, strain swi4, stronger effect = lower value 0.995 | locus YER155C, strain BEM2 (second series), stronger effect = lower value 1 | locus YER155C, strain BEM2, stronger effect = lower value 1 | locus YER167W, strain BCK2, stronger effect = lower value 1.03 | locus YFR010W, strain ubp6, stronger effect = lower value 1.01 | locus YGL078C, strain dbp3, stronger effect = lower value 1.01 | locus YGL086W, strain mad1, stronger effect = lower value 1.04 | locus YGL167C, strain pmr1, stronger effect = lower value 0.992 | locus YGL173C, strain kem1, stronger effect = lower value 1.01 | locus YGL227W, strain vid30, stronger effect = lower value 0.994 | locus YGL240W, strain doc1, stronger effect = lower value 0.998 | locus YGL248W, strain PDE1, stronger effect = lower value 1 | locus YGL253W, strain hxk2, stronger effect = lower value 0.982 | locus YGR078C, strain PAC10, stronger effect = lower value 1.01 | locus YGR135W, strain pre9, stronger effect = lower value 1.06 | locus YGR229C, strain SMI1, stronger effect = lower value 1.01 | locus YGR252W, strain gcn5, stronger effect = lower value 1.04 | locus YHR013C, strain ard1, stronger effect = lower value 1.09 | locus YHR027C, strain rpn1, stronger effect = lower value 0.99 | locus YHR030C, strain SLT2, stronger effect = lower value 1.01 and 0.982 | locus YHR079C, strain IRE1 (second series), stronger effect = lower value 0.999 | locus YHR079C, strain IRE1, stronger effect = lower value 0.988 | locus YHR094C, strain hxt1, stronger effect = lower value 0.991 | locus YHR129C, strain ARP1, stronger effect = lower value 1 | locus YHR142W, strain chs7, stronger effect = lower value 0.994 | locus YHR200W, strain rpn10, stronger effect = lower value 1.02 | locus YIL066C, strain RNR3, stronger effect = lower value 1.04 | locus YIL073C, strain SPO22, stronger effect = lower value 1.25 | locus YIL125W, strain kgd1, stronger effect = lower value 1 | locus YIR030C, strain dcg1, stronger effect = lower value 1 | locus YJL092W, strain hpr5, stronger effect = lower value 0.993 | locus YJL095W, strain BCK1 (second series), stronger effect = lower value 0.99 | locus YJL095W, strain BCK1, stronger effect = lower value 1.01 | locus YJL115W, strain asf1, stronger effect = lower value 0.985 | locus YJL129C, strain trk1, stronger effect = lower value 1 | locus YJL134W, strain LCB3, stronger effect = lower value 1 | locus YJL154C, strain vps35, stronger effect = lower value 0.986 | locus YJL164C, strain tpk1, stronger effect = lower value 1.01 | locus YJL166W, strain qcr8, stronger effect = lower value 0.989 | locus YJL168C, strain set2, stronger effect = lower value 0.996 | locus YJL187C, strain SWE1 (second series), stronger effect = lower value 1.03 | locus YJL187C, strain SWE1, stronger effect = lower value 0.994 | locus YJR043C, strain POL32, stronger effect = lower value 1.01 | locus YJR066W, strain TOR1, stronger effect = lower value 0.942
